This is a sample that favours compounds with a hit; in the whole collection about 0.81% have one here.
TRPML1 blocker: qHTS for Inhibitors of the Human Mucolipin Transient Receptor Potential 1 (TRPML1). activity change, negative = inhibition, % (no concentration beside the values). TRPML1-inducible cells, Ca2+ dye fluorescence, FDSS; active compounds read low; inhibition of EC80 agonist-evoked calcium signal. Mucolipin-1 (Homo sapiens), Q9GZU1. actives 0.02% (n = 390,000); in the data active = activity change below about -50%; inconclusive = between about -30% and that limit;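 also: stimulus is agonist 54-4 at its EC80 concentration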
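Calcium fluorescence in TRPML1-DL cells induced overnight with Tet: a 110 s read after compound pin addition, then a 110 s antagonist read after challenge with 54-4 at 4 uM final (EC80).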
TRPML1 ag: qHTS for Agonists of the Human Mucolipin Transient Receptor Potential 1 (TRPML1); Mucolipin-1 (Homo sapiens), Q9GZU1; TRPML1-expressing cells, Ca2+ dye fluorescence, FDSS; activation, % (no concentration beside the values); actives 0.12% (n = 410,000); AID 624414, 2012; in the data active = activation above about 50%; inconclusive = mostly about 30% to 49%
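Tetracycline-induced TRPML1-DL cells are seeded and incubated overnight before loading with a no-wash Ca2+ dye and quencher. Agonist activity is taken from the 110 s fluorescence read following compound pin-transfer on an FDSS, before EC80 54-4 challenge.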
TRHR enhancer-1: qHTS for Small Molecule Agonists and Allosteric Enhancers of Human TRH Receptor: Primary Screen for Enhancers; TRHR cells, fluo-8 calcium fluorescence, EC20 TRH enhancement; actives 0.66% (n = 360,000); enhancement, % at 2 µM; in the data active = enhancement above about 30%
Target sequence (P34981 whole entry, looked up): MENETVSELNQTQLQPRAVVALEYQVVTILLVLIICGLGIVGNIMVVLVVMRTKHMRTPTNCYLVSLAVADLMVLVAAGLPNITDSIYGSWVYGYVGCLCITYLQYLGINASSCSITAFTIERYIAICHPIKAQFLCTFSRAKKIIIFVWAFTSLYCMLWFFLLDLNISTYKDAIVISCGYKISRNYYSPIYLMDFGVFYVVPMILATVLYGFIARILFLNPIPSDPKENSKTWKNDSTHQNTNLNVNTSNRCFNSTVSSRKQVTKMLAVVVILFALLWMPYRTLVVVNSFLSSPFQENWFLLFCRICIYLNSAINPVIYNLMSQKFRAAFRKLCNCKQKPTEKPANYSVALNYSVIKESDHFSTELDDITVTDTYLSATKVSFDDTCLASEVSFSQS
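Enhancer read-out: after compound pinning and an initial kinetic agonist-mode read, an EC20 of TRH (10 nM final) was injected and fluo-8 calcium signal (Ex 480/Em 530) followed at 1 s/cycle for 100 cycles in TRHR-expressing cells.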
TRHR agonist-1: qHTS for Small Molecule Agonists and Allosteric Enhancers of Human TRH Receptor: Primary Screen for Agonists | actives 0.18% (n = 360,000) | TRHR cells, calcium flux fluo-8, FDSS agonist mode | Thyrotropin-releasing hormone receptor (Homo sapiens), P34981 | activation, % at 2 µM; in the data active = activation above about 30%
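Read-out: compound-evoked intracellular calcium rise in TRHR cells, fluo-8 dye, kinetic FDSS fluorescence at 1 s/cycle following a 10-cycle baseline. Cells cultured overnight before dye loading (30 min–1.5 h, RT).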
TRHR enhancer-2: qHTS for Small Molecule Agonists and Allosteric Enhancers of Human TRH Receptor: Confirmation Screen for Enhancers | 970 tested, under 10 active | shares compounds with TRHR enhancer-1 | AID 493076, 2011 | activity change, negative = inhibition, % at 46.1 µM | TRH receptor cell assay, enhancer confirmation qHTS;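 also: compound effect scored on response to added TRH at EC20 of 10 nM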
TRHR agonist-2: qHTS for Small Molecule Agonists and Allosteric Enhancers of Human TRH Receptor: Confirmation Screen for Agonists; TRHR-expressing cells, agonist activation read-out; Potency, µM (doses to about 46.1 µM), most hits filed as activators; AID 493078, 2011; shares compounds with TRHR enhancer-1; actives 8% (n = 970); also: nearly all actives have a fitted effect of over 75% in size
Of the large screens only hits and unclear results are named; the others gave an inactive call (follow-up assays come after a bar, where shown). Unless noted, calls follow the shape of the dose curve; as a rule, active = well fitted curve in the direction sought with a large enough effect; inconclusive = small, poorly fitted or top-dose-only effect, or another doubt; inactive = no such curve, though single readings can be large; an effect the other way counts as inactive or inconclusive.

Cc1nc2ccccc2nc1/C=C/c1ccc(N(C)C)cc1	none (no result: TRPML1 blocker, TRHR enhancer-1, TRHR agonist-1)
COc1ccc(C(=O)C[n+]2cccc3cc(Cl)ccc32)cc1	none (no result: TRPML1 blocker, TRHR enhancer-1, TRHR agonist-1)
COc1ccc(CCC(=O)NNC(=O)Nc2cccc(Cl)c2)cc1	none
Brc1ccc2c(ccc[n+]2CCc2ccccc2)c1	none (no result: TRPML1 blocker, TRHR enhancer-1, TRHR agonist-1)
CN(C)c1ccc(/C=C/c2nc3ccccc3c(=O)[nH]2)cc1	TRHR agonist-1 59.0 | TRHR enhancer-2 inconclusive | TRHR agonist-2 20.6µM
c1coc(-c2ccnc3ncnn23)c1	TRHR enhancer-1 49 | TRHR enhancer-2 inactive | TRHR agonist-2 inactive
CC(SCc1ccccc1)C(=O)Nc1ccccc1F (stereo not given)	TRHR enhancer-1 56 | TRHR enhancer-2 inactive | TRHR agonist-2 inactive
c1ccc(-c2nc(SCC3CCCCO3)n[nH]2)cc1 (stereo not given)	none (no result: TRPML1 blocker, TRHR enhancer-1, TRHR agonist-1)
CCOc1cc(-c2ccc3c(c2)OCO3)cc(=[O+]CC)c2c(C)oc(C)c12	none (no result: TRPML1 blocker, TRHR enhancer-1, TRHR agonist-1)
CCCCOc1ccc(CC(=O)N(C)O)cc1	none (no result: TRPML1 blocker, TRHR enhancer-1, TRHR agonist-1)
CC(=O)c1ccc(N2CCN(C(=O)c3cccs3)CC2)c(F)c1	none | TRHR enhancer-2 inactive | TRHR agonist-2 inactive
C=CCn1c(=O)c2ccccc2n2c(SC(C)C(N)=O)nnc12 (stereo not given)	TRHR enhancer-1 45.1 | TRHR enhancer-2 inactive | TRHR agonist-2 inactive
CCOc1ccc(NC(C)C(=O)N/N=C/c2cccs2)cc1 (stereo not given)	TRHR enhancer-1 50 | TRHR enhancer-2 inactive | TRHR agonist-2 inactive
O=C(Cc1ccccc1)NCC(=O)N1CCCCC1	TRHR enhancer-1 43 | TRHR enhancer-2 inactive | TRHR agonist-2 inactive
Cc1cc2ccccc2c[n+]1CC(=O)c1ccc(F)cc1	none (no result: TRPML1 blocker, TRHR enhancer-1, TRHR agonist-1)
O=C(Cc1ccccc1)N1CCNCC1	TRHR enhancer-1 55 | TRHR enhancer-2 inactive | TRHR agonist-2 inactive
O=C(C[n+]1cccc2cc(Cl)ccc21)c1ccc2ccccc2c1	none (no result: TRPML1 blocker, TRHR enhancer-1, TRHR agonist-1)
CS(=O)(=O)c1ccc(C(=O)NCc2ccc(F)cc2)cc1	TRHR enhancer-1 60.1 | TRHR enhancer-2 inactive | TRHR agonist-2 inactive
O=C(COc1ccc(Br)cc1)N1CCCCCC1	none
O=C(Cc1ccccc1)N1CCN(C(=O)c2ccco2)CC1	none
Cc1ccc(S(=O)(=O)NC(C)c2ccccc2)cc1[N+](=O)[O-] (stereo not given)	TRHR enhancer-1 58.0 | TRHR enhancer-2 inactive | TRHR agonist-2 inactive
COc1ccc(N(CC(=O)Nc2cccc(C(C)=O)c2)S(C)(=O)=O)cc1OC	TRHR enhancer-1 53 | TRHR enhancer-2 inactive | TRHR agonist-2 inactive
CN(C)c1ccc(/C=C/c2c3c(nc4ccccc24)CCCC3)cc1	none (no result: TRPML1 blocker, TRHR enhancer-1, TRHR agonist-1)
O=C(COc1ccc(Br)cc1)OCCN1CCCCC1	TRHR agonist-1 30 | TRHR enhancer-2 inactive | TRHR agonist-2 inactive
CN(C)CCCNc1oc(-c2ccccc2Cl)nc1S(=O)(=O)c1ccc(F)cc1	TRHR enhancer-1 57.2 | TRHR enhancer-2 inconclusive | TRHR agonist-2 inconclusive
CCN(CC)c1ccc(/C=N/NC(=O)c2cccc(S(=O)(=O)N3CCOCC3)c2)c(O)c1	TRHR agonist-1 39 | TRHR enhancer-2 inactive | TRHR agonist-2 inconclusive
O=C(Nn1cnnc1)c1cccc(S(=O)(=O)N2CCOCC2)c1	TRHR agonist-1 102 | TRHR enhancer-2 inactive | TRHR agonist-2 inactive
C(=Nc1cccnc1)c1ccc2ccccc2n1	none (no result: TRPML1 blocker, TRHR enhancer-1, TRHR agonist-1)
COc1ccccc1OS(=O)(=O)c1ccc(NC(C)=O)cc1	none
Cc1cccc(C)c1NC(=O)C1(N(Cc2ccco2)C(=O)CC2NC(=O)NC2=O)CCCCC1 (stereo not given)	none

Source: PubChem
